Molecules are shown by their SMILES. The whole screen tested about 340,000 compounds, of which about 1,000 (0.29%) were called active. No stated cut-off is given here; in the data, inconclusive means inhibition above about 29% without an active follow-up result; inactive means below that. The list is a sample of the results. Results with a measured potency or affinity are listed apart.

The target in this assay is Genome polyprotein (Dengue virus type 2 (strain 16681-PDK53)) (UniProt P29991). The experiment in a line: Dengue-2 NS5 methyltransferase inhibitors, primary screen, biochemical, confirmation dose response (AID 588689). The settings on record: Dengue-2 NS5 methyltransferase capping enzyme assay, at 25 µM, stronger effect = higher value.
Genome polyprotein (Dengue virus type 2 (strain 16681-PDK53)), sequence (P29991 whole entry, looked up): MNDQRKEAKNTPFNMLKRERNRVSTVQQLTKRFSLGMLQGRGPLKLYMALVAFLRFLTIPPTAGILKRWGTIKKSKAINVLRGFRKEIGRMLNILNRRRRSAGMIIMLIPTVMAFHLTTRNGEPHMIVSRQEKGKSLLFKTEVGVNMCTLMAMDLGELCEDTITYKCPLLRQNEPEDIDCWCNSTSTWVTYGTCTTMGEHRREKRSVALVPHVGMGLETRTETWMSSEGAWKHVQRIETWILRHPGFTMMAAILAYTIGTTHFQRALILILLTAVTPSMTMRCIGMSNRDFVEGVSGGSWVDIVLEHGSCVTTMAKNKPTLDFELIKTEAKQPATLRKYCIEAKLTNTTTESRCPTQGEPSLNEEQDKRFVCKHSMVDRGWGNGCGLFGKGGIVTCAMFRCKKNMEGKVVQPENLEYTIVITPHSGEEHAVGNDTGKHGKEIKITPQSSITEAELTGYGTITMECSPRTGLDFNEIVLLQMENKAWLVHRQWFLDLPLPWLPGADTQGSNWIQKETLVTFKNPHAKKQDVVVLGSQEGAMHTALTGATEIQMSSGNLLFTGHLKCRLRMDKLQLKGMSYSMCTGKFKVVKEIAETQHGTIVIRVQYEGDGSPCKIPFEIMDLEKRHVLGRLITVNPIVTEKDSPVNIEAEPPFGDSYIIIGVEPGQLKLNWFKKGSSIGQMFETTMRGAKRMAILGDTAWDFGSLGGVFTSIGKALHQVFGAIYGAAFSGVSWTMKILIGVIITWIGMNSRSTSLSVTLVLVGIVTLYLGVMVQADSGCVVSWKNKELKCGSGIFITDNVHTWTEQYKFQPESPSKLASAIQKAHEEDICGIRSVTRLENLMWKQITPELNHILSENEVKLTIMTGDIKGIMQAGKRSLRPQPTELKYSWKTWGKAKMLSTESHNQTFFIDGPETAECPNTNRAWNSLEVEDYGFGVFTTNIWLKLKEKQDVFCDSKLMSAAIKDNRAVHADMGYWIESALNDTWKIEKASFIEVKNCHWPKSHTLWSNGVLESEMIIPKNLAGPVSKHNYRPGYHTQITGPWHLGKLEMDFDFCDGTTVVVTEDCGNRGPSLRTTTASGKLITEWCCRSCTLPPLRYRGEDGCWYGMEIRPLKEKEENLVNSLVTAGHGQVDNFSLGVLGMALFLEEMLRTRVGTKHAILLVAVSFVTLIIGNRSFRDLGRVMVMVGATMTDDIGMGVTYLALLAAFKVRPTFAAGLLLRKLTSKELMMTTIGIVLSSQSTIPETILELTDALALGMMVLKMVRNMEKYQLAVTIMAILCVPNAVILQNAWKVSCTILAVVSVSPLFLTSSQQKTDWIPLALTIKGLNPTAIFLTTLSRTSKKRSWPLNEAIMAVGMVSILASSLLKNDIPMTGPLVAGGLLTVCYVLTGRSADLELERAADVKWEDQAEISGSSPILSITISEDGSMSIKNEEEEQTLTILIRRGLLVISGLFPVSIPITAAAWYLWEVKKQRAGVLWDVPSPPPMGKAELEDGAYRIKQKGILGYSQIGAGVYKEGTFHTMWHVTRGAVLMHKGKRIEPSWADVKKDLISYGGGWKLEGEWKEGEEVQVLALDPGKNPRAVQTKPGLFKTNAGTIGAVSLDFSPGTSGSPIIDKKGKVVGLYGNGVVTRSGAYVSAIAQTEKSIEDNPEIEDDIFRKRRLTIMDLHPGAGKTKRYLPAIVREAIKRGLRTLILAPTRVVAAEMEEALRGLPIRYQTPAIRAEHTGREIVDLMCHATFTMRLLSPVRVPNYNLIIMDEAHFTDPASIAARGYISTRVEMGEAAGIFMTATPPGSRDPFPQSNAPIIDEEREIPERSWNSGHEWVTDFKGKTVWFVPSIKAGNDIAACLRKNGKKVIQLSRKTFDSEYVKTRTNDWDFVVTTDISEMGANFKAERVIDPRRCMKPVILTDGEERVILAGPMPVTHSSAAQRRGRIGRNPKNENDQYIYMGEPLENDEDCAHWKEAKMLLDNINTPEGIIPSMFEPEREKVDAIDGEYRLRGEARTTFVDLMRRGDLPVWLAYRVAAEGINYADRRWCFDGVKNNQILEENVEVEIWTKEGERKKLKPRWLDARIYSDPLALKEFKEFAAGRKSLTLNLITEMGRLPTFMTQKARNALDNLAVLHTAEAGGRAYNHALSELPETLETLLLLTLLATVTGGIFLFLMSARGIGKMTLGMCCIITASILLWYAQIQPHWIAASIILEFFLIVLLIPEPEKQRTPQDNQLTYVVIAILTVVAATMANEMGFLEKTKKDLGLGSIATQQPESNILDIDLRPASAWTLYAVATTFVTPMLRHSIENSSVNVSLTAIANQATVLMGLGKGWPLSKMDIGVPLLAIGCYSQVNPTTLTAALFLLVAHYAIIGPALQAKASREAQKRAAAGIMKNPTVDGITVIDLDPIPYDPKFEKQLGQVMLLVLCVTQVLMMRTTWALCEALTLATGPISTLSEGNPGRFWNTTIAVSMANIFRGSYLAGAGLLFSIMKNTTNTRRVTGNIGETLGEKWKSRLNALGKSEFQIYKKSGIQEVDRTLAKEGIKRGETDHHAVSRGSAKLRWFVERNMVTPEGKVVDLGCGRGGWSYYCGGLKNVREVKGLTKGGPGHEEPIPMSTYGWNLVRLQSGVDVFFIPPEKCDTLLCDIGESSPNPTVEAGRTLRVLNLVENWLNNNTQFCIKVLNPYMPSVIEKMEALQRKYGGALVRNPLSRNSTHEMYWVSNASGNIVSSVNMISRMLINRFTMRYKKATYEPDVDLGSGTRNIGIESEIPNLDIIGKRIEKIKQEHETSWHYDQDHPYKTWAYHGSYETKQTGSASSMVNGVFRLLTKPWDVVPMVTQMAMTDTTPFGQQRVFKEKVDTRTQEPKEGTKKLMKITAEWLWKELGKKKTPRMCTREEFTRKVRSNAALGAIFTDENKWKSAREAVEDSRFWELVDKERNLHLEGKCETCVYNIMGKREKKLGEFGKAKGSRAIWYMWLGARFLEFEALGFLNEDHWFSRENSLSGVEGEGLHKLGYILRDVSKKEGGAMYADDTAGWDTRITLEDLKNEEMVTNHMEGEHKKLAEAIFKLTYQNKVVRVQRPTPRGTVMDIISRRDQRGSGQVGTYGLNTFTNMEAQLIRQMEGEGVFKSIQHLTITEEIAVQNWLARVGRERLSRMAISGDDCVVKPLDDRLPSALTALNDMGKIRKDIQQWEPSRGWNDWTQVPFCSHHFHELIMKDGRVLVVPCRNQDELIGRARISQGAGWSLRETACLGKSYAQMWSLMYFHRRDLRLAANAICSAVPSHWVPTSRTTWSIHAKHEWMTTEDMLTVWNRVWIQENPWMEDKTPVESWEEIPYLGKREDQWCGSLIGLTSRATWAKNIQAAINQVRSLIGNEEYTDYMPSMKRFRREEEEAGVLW

A word on the inhibition: it is the drop in the measured response relative to a control, in per cent. In the case of `Cc1ccc(-c2cc(C(=O)N3CCOCC3)c3cc(C)ccc3n2)cc1`, the inhibition is -1.58% (inactive).

With `O=C1CS/C(=C\S(=O)(=O)c2ccc(Cl)cc2)N1`, the inhibition is -10.6% (inactive).

Take `CCC(=O)N1c2ccccc2-c2nnc(SC)nc2OC1c1ccc(N(C)C)cc1` (stereo not given): the inhibition is -7.25% (inactive).

Take `Cc1cnn(C(=O)c2cc(-c3ccccn3)nc3ccc(Cl)cc23)c1`: the inhibition is 8.88% (inactive).

Turning to `CCOC(=O)NC1(C(F)(F)F)NC(=O)N(C2CCCCC2)C1=O` (stereo not given), the inhibition was -2.12% (inactive).

For `COc1ccc(CCNC(=O)CSc2nc(=O)n3cc(C)ccc3n2)cc1OC`, the inhibition was 3.6% (inactive).

As for `CCCCn1c(SCC(=O)NNC(=O)c2ccccc2)n[nH]c1=O`, the inhibition is 3.69% (inactive).

For the compound `Cc1nnc(SCC(=O)Nc2nc3ccccc3s2)n(N)c1=O`, the inhibition is -2.58% (inactive).

With `O=C(O)c1cccc(Nc2ccc([N+](=O)[O-])c3nonc23)c1`, the inhibition is 1.29% (inactive).

Turning to `O=C(O)c1cccc(Nc2ccc3nonc3c2[N+](=O)[O-])c1`, the inhibition is 1.54% (inactive).

Consider `O=C(O)c1ccc(Nc2ccc([N+](=O)[O-])c3nonc23)cc1`, for which the inhibition was -1.54% (inactive).

Turning to `CCNc1cc(Nc2c(C)n(C)n(-c3ccccc3)c2=O)c([N+](=O)[O-])c2nonc12`, the inhibition was 6.99% (inactive).

As for `O=C(O)c1ccc(Nc2ccc3nonc3c2[N+](=O)[O-])cc1`, the inhibition is -2.31% (inactive).

Regarding `O=[N+]([O-])c1c(Nc2ccccc2O)ccc2nonc12`, the inhibition is 6.25% (inactive).

In the case of `Cc1c(Nc2cc(N3CCCCCC3)c3nonc3c2[N+](=O)[O-])c(=O)n(-c2ccccc2)n1C`, the inhibition is -6.93% (inactive).

Consider `O=[N+]([O-])c1c(Nc2ccccc2O)cc(N2CCOCC2)c2nonc12`, for which the inhibition was 6.36% (inactive).

In the case of `O=C(COC(=O)/C=C/c1cccc(Br)c1)NCc1cccs1`, the inhibition is -4.41% (inactive).

As to `COCCCNC(=O)Cn1cnc(C(=O)Nc2ccc(C)c(C)c2)n1`, the inhibition was -3.97% (inactive). In addition, where the note is “measured here: pilot screen replicate inhibition”, the inhibition is 0.615%.

Take `COc1cccc(Nc2nc(N)nc(-c3oc4ccccc4c3C)n2)c1`: the inhibition was -4.01% (inactive).

As for `Cc1ccc(NS(=O)(=O)c2ccc(OCC(=O)NCC3CCCO3)cc2)cc1` (stereo not given), the inhibition was 2.96% (inactive).

On to `O=S(=O)(Nc1ccc2c(c1)nc1n2CCOC1)c1ccc(Cl)cc1`, for which the inhibition is -6.15% (inactive).

Regarding `COc1cccc(/C=N/N2CCOCC2)c1O`, the inhibition is -2.67% (inactive).

Regarding `COc1ccc(O)c(/C=N/N2CCOCC2)c1`, the inhibition is -4.77% (inactive).

As for `COc1ccc(C=C2NC(=O)NC2=O)cc1O`, the inhibition was 5.71% (inactive).

As to `COc1ccc(NC(=S)N(CCC(C)C)C(C)c2ccncc2)cc1` (stereo not given), the inhibition is 0.57% (inactive).

`CCOC(=O)c1ccc(OCc2nc(-c3cccs3)no2)cc1`: the inhibition is -0.7% (inactive).

Turning to `CN(C)S(=O)(=O)c1cccc(NC(=O)CO/N=C(\N)c2ccccc2)c1`, the inhibition is 2.16% (inactive).

In the case of `CN(C)S(=O)(=O)c1cccc(-c2nn(-c3ccccc3)cc2/C=C2\SC(=S)NC2=O)c1`, the inhibition was -16% (inactive).

For `COc1ccc(-c2nn(-c3ccccc3)cc2/C=C2/SC(=S)N(CCC(=O)O)C2=O)cc1`, the inhibition is 11.8% (inactive).

As to `CCN1C(=O)/C(=C\c2cn(-c3ccccc3)nc2-c2cccnc2)SC1=S`, the inhibition was 2.99% (inactive).

As for `CC1CCN(C2=NC(=O)/C(=C/c3cn(-c4ccccc4)nc3-c3cccc(S(=O)(=O)N(C)C)c3)S2)CC1`, the inhibition was -0.56% (inactive).

For the compound `CCC(=O)Nc1ccc2c(c1)ncn2C`, the inhibition is -8.57% (inactive).

For the compound `CCC(=O)Nc1ccc2ccccc2c1`, the inhibition is -7.67% (inactive).

Turning to `O=c1[nH]nc(-c2ccc(F)cc2)cc1Cc1ccccc1`, the inhibition was -7.66% (inactive).

As for `N#C/C(=C\c1ccccc1OCc1ccc(C(=O)O)cc1)C(=O)Nc1ccc(O)cc1`, the inhibition is 27% (inactive).

`COc1ccc(NC(=O)/C(C#N)=C\c2ccc(OCc3ccc(C(=O)O)cc3)c(OC)c2)cc1`: the inhibition was -8.98% (inactive).

Turning to `O=C(NCCCN1CCOCC1)c1ccc(S(=O)(=O)Nc2ccccc2)cc1`, the inhibition was -4.34% (inactive).

Take `Cc1ccc(NC(=O)Nc2cc(C)on2)cc1`: the inhibition is -0.74% (inactive).

Consider `CCNc1nc(SC(C(C)=O)C(C)=O)nc(N(C)C)n1`, for which the inhibition was -1.07% (inactive).

For `COc1ccc([N+](=O)[O-])cc1NCC(=O)Nc1cccc(S(=O)(=O)N2CCCC2)c1`, the inhibition was -0.72% (inactive).

`O=C1C(c2ccncc2)=C(O)c2ccccc21`: the inhibition is 2.03% (inactive).

In the case of `O=C1C(c2c(O)[nH]c3ccccc23)=Nc2ccccc21`, the inhibition was -46.9% (inactive).

In the case of `Clc1ccc(-c2nsc(N3CCOCC3)n2)c(Cl)c1`, the inhibition is -8.96% (inactive).

With `Cc1cc(C)c(NC(=O)CNC(=O)COC(=O)/C=C/c2cccs2)c(C)c1`, the inhibition is -7.3% (inactive).

Take `CCc1nnc(NS(=O)(=O)c2ccc(NC(=S)NC(=O)/C=C/c3ccccc3)cc2)s1`: the inhibition is 8.99% (inactive).

Take `CCc1nnc(NS(=O)(=O)c2ccc(NC(=S)NC(=O)/C=C/c3ccc([N+](=O)[O-])cc3)cc2)s1`: the inhibition is 9.83% (inactive).

With `CCc1nnc(NS(=O)(=O)c2ccc(NC(=S)NC(=O)/C=C/c3ccc(OC)cc3)cc2)s1`, the inhibition was -1.6% (inactive).

With `CCc1nnc(NS(=O)(=O)c2ccc(NC(=O)/C=C/c3ccc(F)cc3)cc2)s1`, the inhibition was 3.59% (inactive).

As for `CC(C)NC1(C#N)CCN(Cc2ccccc2)CC1`, the inhibition was 0% (inactive).

For `CCOc1ccc(Nc2nc(C)cc(C)c2C#N)cc1`, the inhibition is 0% (inactive).

On to `COC(=O)c1sc(N)c(C(=O)OC)c1COC(=O)CNS(=O)(=O)c1cccc(C#N)c1`, for which the inhibition was -1.45% (inactive).

`COC(=O)c1cc(C)c(C)cc1NC1OC(CO)C(O)C1O` (stereo not given): the inhibition is -9.68% (inactive).

Take `C[C@H](CO)N1C[C@H](C)[C@@H](CN(C)C(=O)c2cnccn2)Oc2cc(C#CCC3CCCC3)ccc2S1(=O)=O`: the inhibition was -16.2% (inactive).

Consider `O=C(NCc1ccccc1)N1CCC(CO)(CCc2ccccc2)CC1`, for which the inhibition was 5.32% (inactive).

Regarding `O=C(O)C1Nc2c(Cl)cc(Cl)c(Cl)c2C2C=CCC12` (stereo not given), the inhibition was 8.87% (inactive).

For the compound `CC(C)C1Nc2ccc(S(N)(=O)=O)cc2C2C=CCC21` (stereo not given), the inhibition was 16% (inactive).

On to `CCOC(=O)N1CCC(NC(=O)CCS(=O)(=O)c2ccc3c(c2)CCN3C(C)=O)CC1`, for which the inhibition is 0% (inactive).

As to `CCOC(=O)/C=C(\C)Sc1cc(=O)oc2ccccc12`, the inhibition was -12.1% (inactive).

Turning to `CCOC(=O)c1c(C)oc2c1cc(O)c1ccccc12`, the inhibition is 18.5% (inactive).

Source of the values: PubChem BioAssay AID588689 (Southern Research Specialized Biocontainment Screening …, 2011).
